{
  "source": "PubChem BioAssay AID651707",
  "about": "(NMMLSC, 2012)",
  "note": "The campaign covered roughly 2,300 compounds. About 170 (7.4%) were called active.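 How the source made its calls: active means over 5% cells positive for green fluorescent reporter, or over 2% positive for both it and APC stain; inactive means the rest, inconclusive results apart.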 Only a selection was taken, and actives are over-represented in it overall.",
  "data": [
    {"experiment": "fluorescent artefacts in myeloid progenitor cells – cell-based, flow cytometry, GFP/APC, Cherry Pick01, artefact control for AML myeloid differentiation project, confirmation (AID 651707);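 further: range taken on the double positive population between DMSO and positive control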", "settings": "ER-HoxA9 myeloid progenitors, no estrogen, GFP autofluorescence flow cytometry; stronger effect = higher value", "values": [
      {"compound": "CC/C(=N\\NC(=O)c1ccccc1O)c1c(O)n(Cc2ccccc2)c(=O)[nH]c1=O", "fluorescence response": "5.1% (active)"}
    ]}
  ]
}
